Experimental data reported in PubChem BioAssay (Tox21).
Inconclusive results are not listed. Active and inactive are the calls of the source. Calls come from the whole dose curve.

Molecular target: Thyrotropin receptor (Homo sapiens) (UniProt P16473)
Test: qHTS assay to identify small molecule agonists of the thyroid stimulating hormone receptor (TSHR) signaling pathway (AID 1224843); note: nearly all actives have a fitted effect of over 45% in size
Details: TSHR-HEK293 cells, cAMP HTRF, agonist mode, 30 min; series mostly up to 92.4 µM; activation: at the top concentration
How it was run: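 HEK293/TSHR, 800 cells/well; cpd 30 min RT; add cAMP-d2 + anti-cAMP-cryptate, 1 h RT; fluorescence read on plate reader. 15-pt titration, n=3.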
% is set by controls: 0 for no effect and ±100 for the full control effect.

Sequence of Thyrotropin receptor (Homo sapiens) (P16473 whole entry, looked up): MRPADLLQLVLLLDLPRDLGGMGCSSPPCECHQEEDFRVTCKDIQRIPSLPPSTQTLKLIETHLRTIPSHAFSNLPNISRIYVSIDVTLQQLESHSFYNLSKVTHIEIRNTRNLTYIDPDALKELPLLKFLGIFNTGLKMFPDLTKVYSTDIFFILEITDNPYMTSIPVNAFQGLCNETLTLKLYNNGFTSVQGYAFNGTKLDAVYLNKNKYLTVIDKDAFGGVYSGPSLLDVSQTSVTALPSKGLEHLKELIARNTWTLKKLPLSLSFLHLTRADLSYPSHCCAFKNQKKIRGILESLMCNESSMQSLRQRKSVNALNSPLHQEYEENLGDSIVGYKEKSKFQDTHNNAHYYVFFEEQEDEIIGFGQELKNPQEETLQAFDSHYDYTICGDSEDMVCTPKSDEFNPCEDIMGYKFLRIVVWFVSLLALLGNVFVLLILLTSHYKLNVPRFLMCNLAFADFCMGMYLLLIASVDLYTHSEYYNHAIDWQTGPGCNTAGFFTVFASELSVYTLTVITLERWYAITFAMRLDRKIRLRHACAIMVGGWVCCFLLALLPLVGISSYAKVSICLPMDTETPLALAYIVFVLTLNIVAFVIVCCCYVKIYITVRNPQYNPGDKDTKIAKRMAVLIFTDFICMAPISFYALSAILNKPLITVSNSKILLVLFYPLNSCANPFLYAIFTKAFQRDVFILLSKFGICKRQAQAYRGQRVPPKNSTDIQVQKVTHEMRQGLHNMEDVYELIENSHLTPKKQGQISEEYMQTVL

Row | Compound | activation
1 | CCC(=O)OC1(c2ccccc2)CCN(C)CC1 | -5.82% (inactive)
2 | CCCCOC(C)=O | 6.46% (inactive)
3 | COC1=CC(=O)O[C@@H](/C=C/c2ccccc2)C1 | -18.7% (inactive)
4 | CCC(C(N)=O)N1CCCC1=O (stereo not given) | 0.364% [at 42.5 µM] (inactive)
5 | O=C(O)CBr | -11.4% (inactive)
6 | CCCN1CCC[C@@H]2Cc3nc(N)ncc3C[C@H]21 | 9.17% [at 42.5 µM] (inactive)
7 | CC(C)c1ccc(O)cc1 | 12.5% (inactive)
8 | [P]#[In] | 2.07% (inactive)
9 | CC1N=C(N)OC1c1ccccc1 (stereo not given) | 6.95% (inactive)
10 | CCCOc1nn(C(=O)NS(=O)(=O)c2ccccc2C(=O)OC)c(=O)n1C | -2.61% (inactive)
11 | COC(=O)[C@@H](N)CCCN/C(N)=N/[N+](=O)[O-] | -0.587% [at 42.5 µM] (inactive)
12 | CCN[C@@H](C)Cc1cccc(C(F)(F)F)c1 | 5.1% [at 42.5 µM] (inactive)
13 | O=c1[nH]oc2c1CCNC2 | 3.42% [at 42.5 µM] (inactive)
14 | CC(C)(C)C(=O)Cl | -7.53% (inactive)
15 | CCCOC(=O)Cc1ccc(OCC(=O)N(CC)CC)c(OC)c1 | -0.741% [at 42.5 µM] (inactive)
16 | Cc1ccc2c(c1)C1CN(C)CCC1N2 (stereo not given) | 15.7% [at 19 µM] (inactive)
17 | C=CCN1CC[C@]23CCCC[C@H]2[C@H]1Cc1ccc(O)cc13 | 15.7% [at 42.5 µM] (inactive)
18 | O=C(Cl)C(Cl)Cl | 16.1% (inactive)

Row | Compound | activation
19 | CCOC1Oc2ccc(OS(C)(=O)=O)cc2C1(C)C (stereo not given) | -0.131% (inactive)
20 | Brc1c(Br)c(Br)c(Br)c(Br)c1Br | 1.42% [at 8.39 µM] (inactive)
21 | CCOP(=S)(OCC)Oc1ccc(Cl)cc1Cl | -24.8% (inactive)
22 | CCC1(c2cccc(O)c2)CCCCN(C)C1 (stereo not given) | 2.01% [at 42.5 µM] (inactive)
23 | CCN[C@@H](C)Cc1ccccc1 | 2.35% (inactive)
24 | CCOC(=O)C(SP(=S)(OC)OC)c1ccccc1 (stereo not given) | 1.1% (inactive)
25 | CC1NCCOC1c1ccccc1 (stereo not given) | -3.05% [at 42.5 µM] (inactive)
26 | CC(C)(N)Cc1ccc(Cl)cc1 | -0.216% [at 42.5 µM] (inactive)
27 | Oc1ccc2c3c1O[C@H]1[C@@H](O)C=C[C@H]4[C@@H](C2)NCC[C@@]341 | -2.36% (inactive)
28 | N[C@@H]1C[C@H]1c1ccccc1 | 0.14% [at 42.5 µM] (inactive)
29 | CCOC(=O)c1ncn2c1CN(C)C(=O)c1c(I)cccc1-2 | 0.628% [at 42.5 µM] (inactive)
30 | O=P(O)(O)c1ccccc1 | -2.11% (inactive)
31 | CCCCCCC1CCOC1=O (stereo not given) | -4.62% (inactive)
32 | Clc1cc2c(cc1Cl)Oc1cc(Cl)c(Cl)cc1O2 | 10.3% [at 0.349 µM] (inactive)
33 | O=C(O)C(Br)(Br)Br | 12% (inactive)
34 | CC(C)N(Cc1ccccc1)C(=O)C(C)(C)C | -9.64% (inactive)
35 | CCCN1CCC[C@@H]2Cc3[nH]ncc3C[C@H]21 | 0.0417% [at 42.5 µM] (inactive)
